# Out of some 16,000 compounds screened, about 5,700 (36%) were called active. Another 24% or so got no clear call; they are omitted. This is one part of the list. Values without a mark were called inactive. The call rests on the fitted dose curve; in most records, active means well fitted curve in the direction sought with a large enough effect; inconclusive means small, poorly fitted or top-dose-only effect, or effect the other way; inactive means no such curve, though single readings can be large or run the other way. Peptide text beside a SMILES is read from it.
# Molecular target: Cytochrome P450 1A2 (Homo sapiens) (UniProt P05177)
# Sequence (P05177 whole entry, looked up): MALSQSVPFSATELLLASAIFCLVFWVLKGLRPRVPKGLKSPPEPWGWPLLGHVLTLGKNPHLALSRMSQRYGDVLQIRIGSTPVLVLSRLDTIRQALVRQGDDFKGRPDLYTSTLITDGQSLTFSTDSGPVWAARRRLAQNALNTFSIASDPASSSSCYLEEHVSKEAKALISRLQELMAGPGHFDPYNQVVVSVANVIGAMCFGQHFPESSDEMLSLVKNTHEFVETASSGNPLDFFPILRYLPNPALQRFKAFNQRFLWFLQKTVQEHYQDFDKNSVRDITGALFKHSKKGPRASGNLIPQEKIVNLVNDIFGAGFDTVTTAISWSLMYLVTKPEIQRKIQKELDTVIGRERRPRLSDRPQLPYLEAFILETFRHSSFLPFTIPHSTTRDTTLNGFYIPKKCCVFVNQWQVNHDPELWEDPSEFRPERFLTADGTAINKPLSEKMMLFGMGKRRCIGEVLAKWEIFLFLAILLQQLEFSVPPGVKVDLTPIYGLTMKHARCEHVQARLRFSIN
# Assay: Cytochrome panel assay with activity outcomes
# Details: recombinant CYP, pro-luciferin dealkylation, luminescence, p450-cyp1a2; series mostly up to 57.1 µM
# On the % scale 0 is the no-effect control and ±100 the full control effect.
Structure (SMILES),AC50,"activity, negative = inhibition"
CCC(=O)[C@@]1(C)[C@H](C)C[C@@H]2[C@@H]3CCC4=CC(=O)C=C[C@@]4(C)[C@H]3[C@H](O)C[C@]21C,inactive,–
CCN(C(=O)COc1cc(=O)n(C)c2ccccc12)c1cccc(Cl)c1,15.8 µM (active),–
Nc1nc2c(c(=O)[nH]1)N(C=O)[C@H](CNc1ccc(C(=O)N[C@@H](CCC(=O)O)C(=O)O)cc1)CN2,inactive,–
CCCCC1(C)OC(=O)C(=Cc2ccc(N(CC)CC)cc2)C(=O)O1 (centres undefined),5.01 µM (active),–
CC1(C)O[C@@H]2C[C@H]3[C@H]4C[C@H](F)C5=CC(=O)C=C[C@@]5(C)[C@@H]4[C@H](O)C[C@]3(C)[C@]2(C(=O)CO)O1,inactive,–
COc1ccccc1OCCCOc1ccc([N+](=O)[O-])cc1Cl,2 µM (active),–
N#Cc1c(-c2ccccc2)cc(-c2ccccc2)nc1SCc1nnc(-c2ccccc2)o1,inactive,–
Nc1nc(SC/C=C\c2ccccc2)c2[nH]cnc2n1,5.01 µM (active),–
Cn1c(=O)cnc2cnc(Oc3ccccc3)nc21,10 µM (active),–
COc1ccc(N2CCN(C(CNC(=O)C3CCCCC3)c3cccnc3)CC2)cc1 (centres undefined),inactive,–
CCOC(=O)c1cnc2cc(-c3ccc(C(C)(C)C)cc3)nn2c1N,inactive,–
Cc1cccc(N2CCN(c3ccc(NC(=O)/C=C(/C(=O)O)c4ccccc4)cc3)CC2)c1,inactive,–
Cc1ncn(-c2ccccc2O)c1C,0.794 µM (active),–
CCCCC1CCC(c2nc(-c3ccccn3)no2)CC1 (centres undefined),28.2 µM (active),–
c1ccc2nc(C3=NCCN3)cnc2c1,0.398 µM (active),–
O=C(Cn1c(C(F)(F)F)nc2ccccc21)c1ccc(F)cc1,inactive,–
CC1CCC(C(=O)NC(C(=O)N2CCC(N3CCCCC3)CC2)C(C)C)CC1 (centres undefined),inactive,–
COc1cc(-c2nc3ccccn3c2/N=C/c2ccccc2)ccc1O,3.16 µM (active),–
N=C(N)[C@H](N=Nc1ccccc1)C(N)=O,0.794 µM (active),–
COc1ccc(NC(=O)CSc2nc(C)c3c(c2C#N)CCCC3)cc1,2.51 µM (active),–

Structure (SMILES),AC50,"activity, negative = inhibition"
CC1(C)S[C@@H]2[C@H](NC(=O)[C@H](C(=O)O)c3ccsc3)C(=O)N2[C@H]1C(=O)O,–,-3.26% [at 25.6 µM]
CC(C)(Oc1ccc(-c2cccc3ccccc23)cc1)C(=O)O,–,8.77% [at 11.4 µM]
O=C(CSc1nnc(-c2ccco2)n1-c1ccccc1)NCc1ccco1,inactive,–
COc1ccc(-c2cc(C(F)(F)F)nc(NC3CCCC3)n2)cc1OC,2.82 µM (active),–
COc1ccc(-n2c(=O)c(-c3ccccc3)nc3cnc(N4CCNCC4)nc32)cc1,15.8 µM (active),–
COC(=O)C(CC(C)C)NC(=O)C(N)Cc1ccccc1 (stereo not drawn) (H-Phe-Leu-OMe; configuration not given here),inactive,–
CCOC(=O)c1nnn(-c2nonc2N)c1-c1ccccc1,0.891 µM (active),–
CN(Cc1ccco1)c1nc(-c2ccc3c(c2)OCO3)nc2ccccc12,0.501 µM (active),–
C=C(CC)C(=O)c1ccc(OCC(=O)O)c(Cl)c1Cl,inactive,–
COC(=O)Cn1cnc(=O)c(C#N)c1/C=C/N(C)C,inactive,–
CN(C)S(=O)(=O)Oc1ccc(Cl)cc1C(=O)Nc1cccc(C(F)(F)F)c1,7.08 µM (active),–
[Cu].[O-]/N=C1/C(=[OH+])Nc2ccccc21.[O-]Nc1c(O)[nH]c2ccccc12,–,-20.1% [at 2.29 µM]
C/C=C\C[C@H](C)[C@H](O)[C@H]1C(=O)N[C@@H](CC)C(=O)N(C)CC(=O)N(C)[C@@H](CC(C)C)C(=O)N[C@@H](C(C)C)C(=O)N(C)[C@@H](CC(C)C)C(=O)N[C@@H](C)C(=O)N[C@@H](C)C(=O)N(C)[C@@H](CC(C)C)C(=O)N(C)[C@@H](CC(C)C)C(=O)N(C)[C@@H](C(C)C)C(=O)N1C,inactive,–
CC(C)NC(=O)N1CC2(CCN(C(=O)c3ccco3)CC2)C1,inactive,–
CCC(=O)NNC(=O)CCC(=O)Nc1ccccc1,inactive,–
COc1ccc(C2C(C#N)=C(N)Oc3n[nH]c(C)c32)cc1CN1CCN(c2ccc(F)cc2)CC1 (centres undefined),inactive,–
C[C@@H](C(=O)Nc1ccc2ccccc2c1)[C@@H]1C[C@@]1(C)[C@@H](NC(=O)c1ccncc1Cl)c1ccccc1,25.1 µM (active),–
Cc1cc2ccccn2c1C(=O)c1ccc(Cl)cc1,3.16 µM (active),–
CC(C)CN1CC[C@@]2(CCCN(S(=O)(=O)c3ccccc3)C2)C1,25.1 µM (active),–
Cc1nn(-c2ccccc2)c(Cl)c1/C=N/NC(=O)c1ccco1,7.08 µM (active),–

Structure (SMILES),AC50,"activity, negative = inhibition"
COC(=O)[C@@H]1CC[C@H](C)[C@@H](c2ccc(C)cc2)N1C(=O)c1ccc(/C=N\OC[C@@H](C)[C@H](OCc2ccccc2)C(C)C)cc1,–,-8.55% [at 11.4 µM]
O=C(c1csnn1)N1CCC2(CC1)CCN(C(c1ccccc1)c1ccccc1)CC2,inactive,–
Clc1ccc(Cl)c(SCCCN2CCNCC2)c1,0.501 µM (active),–
CCCn1nnnc1-c1cc(Cl)cc(Cl)c1,2.82 µM (active),–
O=[N+]([O-])c1cccc(-c2nc(-c3cccs3)c(-c3cccs3)[nH]2)c1,1 µM (active),–
Cc1cnc(CNc2ccnc(-c3c(C)noc3C)n2)cn1,12.6 µM (active),–
Cn1c(=O)c2c(ncn2CC(COCc2ccccc2Cl)OCc2ccccc2Cl)n(C)c1=O (centres undefined),inactive,–
COCCNc1ncnc2ccc(-c3ccccc3C(F)(F)F)cc12,1.58 µM (active),–
CN(C)c1ncc2nc(CCc3ccccc3)c(=O)n(-c3ccccc3)c2n1,0.794 µM (active),–
CCOC(=O)N/N=C/c1ccccc1F,6.31 µM (active),–
O=C1C[C@H]2C(=O)[C@@H]1[C@@H](C(=O)O)[C@H]2C(=O)O,–,-11% [at 11.4 µM]
O=C(NC(=S)Nc1ccc(Oc2ccc(Cl)cc2)cc1)c1ccccc1,inactive,–
COc1ccccc1CN1CC2(CCN(S(=O)(=O)c3ccccc3)CC2)C1,inactive,–
Cc1cc(C)cc(OCC(=O)NNC(=O)c2cc(C)[nH]n2)c1,inactive,–
COc1ccc(CN(CCN(C)C)c2ccccn2)cc1,inactive,–
CCOC(=O)N/N=C1/C[C@@H](O)[C@@H](O)[C@@H]2[C@@H]3C(=O)N(CC)C(=O)[C@H]3CC[C@@H]12,–,-5.68% [at 11.4 µM]
CCn1c(SCc2cccc(C)c2)nnc1-c1ccccc1,3.55 µM (active),–
C[C@@]12CCC(=O)C=C1CC[C@H]1[C@H]3CC[C@](O)(C(=O)CO)[C@]3(C)CC(=O)[C@@H]12,inactive,–
CS(=O)(=O)N(CC(=O)O)Cc1ccccc1,–,4.38% [at 11.4 µM]

# — PubChem BioAssay AID1851 (National Center for Advancing Translational Sciences (NCATS), 2009)
